GSTO1 counter: inhibitors of recombinant GSTO1, primary screen, counter-screen for RBBP9 inhibitor project, biochemical, fluorescence polarization | Glutathione S-transferase omega-1 (Homo sapiens), P78417 | activity-based probe fluorescence polarization | inhibition, % at 5.96 µM | 300,000 tested, 1.1% active;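 active means inhibition above the campaign mean inhibition plus 3 SD, cut at about 35% in these data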
LYPLA1 counter: LYPLA1 inhibitors, primary screen, counter-screen for PME1 inhibitor project, biochemical, fluorescence polarization, FP-Rh probe ABPP. Acyl-protein thioesterase 1 (Homo sapiens), O75608. recombinant LYPLA1. inhibition, % at 5.9 µM. 320,000 tested, 0.16% active;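 active means inhibition above the mean of all tested compounds plus 3 SD, set per campaign, cut at about 14% in these data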;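 further: inhibitors block serine hydrolase probe labeling of LYPLA1 so polarization falls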
Target sequence (O75608 whole entry, looked up): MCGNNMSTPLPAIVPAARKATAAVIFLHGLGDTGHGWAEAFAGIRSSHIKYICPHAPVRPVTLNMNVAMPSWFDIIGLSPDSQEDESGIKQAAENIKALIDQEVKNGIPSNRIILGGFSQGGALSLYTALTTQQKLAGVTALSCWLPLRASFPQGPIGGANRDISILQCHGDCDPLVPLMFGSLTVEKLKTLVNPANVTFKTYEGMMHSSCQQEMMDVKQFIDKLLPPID
PME-1 inh: PME-1 inhibitors via competitive probe labeling, primary screen, biochemical, fluorescence polarization, FP-Rh probe, HTS. inhibition, % at 5.9 µM. recombinant PME-1. AID 2130, 2009. 320,000 tested, 0.53% active;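 active means inhibition above the campaign mean of all compounds plus 3 SD, cut at about 26% in these data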;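 further: competitive labeling of PME-1 active site by serine hydrolase directed probe; inhibitors block probe labeling so polarization falls and inhibition rises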
PAD4 FP inh: human PAD4 inhibitors, primary screen, biochemical, fluorescence polarization, 1536-well format | Protein-arginine deiminase type-4 (Homo sapiens), Q9UM07 | recombinant PAD4, RCA probe fluorescence polarization | inhibition, % at 6.36 µM | 330,000 tested, 0.41% active | AID 485272, 2010;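 active means percent inhibition above a cutoff equal to the mean of all tested compounds plus 3 SD, cut at about 15% in these data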
LYPLA2 inh: LYPLA2 inhibitors, primary screen, counter-screen for PME1 inhibitor project, biochemical, fluorescence polarization, FP-Rh probe ABPP; Acyl-protein thioesterase 2 (Homo sapiens), O95372; recombinant LYPLA2; inhibition, % at 5.9 µM; 320,000 tested, 0.38% active;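 active means inhibition above the screen-wide mean plus 3 SD, limit set per campaign, cut at about 26% in these data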
Target sequence (O95372 whole entry, looked up): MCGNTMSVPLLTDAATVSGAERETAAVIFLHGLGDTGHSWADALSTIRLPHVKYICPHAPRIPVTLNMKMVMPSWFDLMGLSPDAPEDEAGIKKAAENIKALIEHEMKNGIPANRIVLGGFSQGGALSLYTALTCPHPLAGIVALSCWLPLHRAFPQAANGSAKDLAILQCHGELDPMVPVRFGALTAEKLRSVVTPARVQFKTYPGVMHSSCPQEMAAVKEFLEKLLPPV
Fam108B counter: mouse Fam108B serine hydrolase inhibitors, primary screen, counter-screen for RBBP9 inhibitor project, biochemical, fluorescence polarization | recombinant Fam108B, FP-Rh probe fluorescence polarization | AID 1947, 2009 | 300,000 tested, 0.33% active | inhibition, % at 9.51 µM;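 active means inhibition above the screen mean inhibition plus 3 SD, computed separately per campaign, cut at about 18% in these data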;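 further: inhibitors lower polarization as less probe binds the enzyme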
LYPLA1 confirm: LYPLA1 inhibitors, retest, confirmation, counter-screen for PME1 inhibitor project, biochemical, fluorescence polarization, FP-Rh probe ABPP; shares compounds with LYPLA1 counter; inhibition, % at 5.9 µM; 480 tested, 69% active; AID 2233, 2010; recombinant LYPLA1;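 active means mean inhibition across replicates above the hit cutoff set in the primary screen, cut at about 15% in these data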;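 further: loss of FP-Rh probe labeling of LYPLA1 seen as lower polarization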
LYPLA2 confirm: LYPLA2 inhibitors, retest, confirmation, counter-screen for PME1 inhibitor project, biochemical, fluorescence polarization, FP-Rh probe ABPP. 1,100 tested, 72% active. shares compounds with LYPLA2 inh. recombinant LYPLA2. inhibition, % at 5.9 µM;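 active means mean inhibition across replicates above the hit cutoff set in the primary screen, cut at about 26% in these data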;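 further: blocked labeling of the enzyme by serine hydrolase FP-Rh probe lowers polarization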
Of the large screens only hits and unclear results are named; the others gave an inactive call (follow-up assays come after a bar, where shown). The list is not random: actives were taken first. Their share in the collection is about 1.8%.

O=C(CCCCn1c(=O)[nH]c2ccccc2c1=O)N1CCN(c2cccc(C(F)(F)F)c2)CC1	LYPLA1 counter 19.9, LYPLA2 inh 83.2 | LYPLA1 confirm 21.8 | LYPLA2 confirm 72.6
C(=N\N1CCN(Cc2ccccc2)CC1)/c1ccc(-c2ccccc2)cc1	none
CCOc1cc(CNc2ccc(S(N)(=O)=O)cc2)cc(Cl)c1OC	none
Cc1ccc(NCC(=O)N/N=C/c2c[nH]c3ccccc23)cc1	none
Cc1[nH]c2ccccc2c1C(=O)CN1CCN(C/C=C/c2ccccc2)CC1	LYPLA1 counter 31.4, LYPLA2 inh 55.8 | LYPLA1 confirm 30.6 | LYPLA2 confirm 53.7
CC(=O)c1sc(NC(=O)C2CCN(C(=O)c3ccc(F)cc3)CC2)nc1-c1ccccc1	LYPLA1 counter 20.4 | LYPLA1 confirm 28.6
COc1ccc(-c2nnc(Nc3nc4c(OC)cccc4s3)o2)cc1	LYPLA1 counter 17.4 | LYPLA1 confirm 41.4
COc1ccc(CN=Cc2c(O)[nH]c3ccccc23)cc1	none
COc1ccc(-n2c(C)c([N+](=O)[O-])c3ccc(O)c(CN4CCCCC4)c32)cc1	LYPLA1 counter 54.1 | LYPLA1 confirm 65.0
O=c1[nH]c(O)c(/C=C2\C=Nc3ccc(Br)cc32)[nH]1	LYPLA1 counter 35.6 | LYPLA1 confirm 39.8
COc1ccc(CN2CCN(Cc3cccc(Oc4ccccc4)c3)CC2)c(OC)c1OC	LYPLA1 counter 21.1, LYPLA2 inh 26.3 | LYPLA1 confirm 31.2 | LYPLA2 confirm inactive
COc1ccc(CC(C)N2CCN(c3cccc(C(F)(F)F)c3)CC2)cc1OC (configuration not stated)	LYPLA1 counter 24.9, LYPLA2 inh 30.9 | LYPLA1 confirm 32.0 | LYPLA2 confirm 35.3
Cc1ccc(OCc2cc(C(=O)N3CCC(Oc4cccnc4)CC3)no2)cc1C	LYPLA1 counter 38.3, LYPLA2 inh 47.9 | LYPLA1 confirm 37.7 | LYPLA2 confirm 38.3
CCOC(=O)C1CCCN(C(=O)CNC(=O)c2ccc(Br)o2)C1 (configuration not stated)	none (no result: GSTO1 counter, LYPLA1 counter, PME-1 inh, LYPLA2 inh, Fam108B counter)
CC(Cl)C(=O)N1c2ccccc2CCc2ccccc21 (configuration not stated)	none
Cc1ccc(C2OC34CCCCCC3C(C#N)(C(=N)O4)C2(C#N)C#N)cc1 (configuration not stated)	none
CCN(CC)S(=O)(=O)c1ccc2[nH]c(=O)cc(C(=O)NCC3CCCO3)c2c1 (configuration not stated)	none
CC1CCN(S(=O)(=O)c2ccc3c(c2)CC(C)N3C(=O)C2CCC2)CC1 (configuration not stated)	LYPLA1 counter 25.0 | LYPLA1 confirm 33.8
O=C(CSc1nnc(-c2ccccn2)n1Cc1ccco1)c1ccccc1	none
Cc1cccc(NC(=O)C2CCN(C(=O)c3ccccc3C)CC2)n1	none (no result: GSTO1 counter, Fam108B counter)
OC(CN1CCN(c2cccc(C(F)(F)F)c2)CC1)c1c[nH]c2ccccc12 (configuration not stated)	LYPLA1 counter 22.6, LYPLA2 inh 56.6 | LYPLA1 confirm 29.7 | LYPLA2 confirm 48.9
COc1cc2c(cc1NC(=S)Nc1ccccc1C)oc1ccccc12	none
Cc1cc(C(=O)OCC(=O)NC(C)C)c2ccccc2n1	none
COc1ccc(N2CCN(C(=O)CCCCCn3c(=O)[nH]c4ccsc4c3=O)CC2)cc1	LYPLA1 counter 18.6, LYPLA2 inh 26.6 | LYPLA1 confirm 45.5 | LYPLA2 confirm 28.7
COc1ccc(C)cc1-n1c(SCC(=O)NC2CC2)nc2ccccc2c1=O	none (no result: GSTO1 counter, Fam108B counter)
CCCCc1cc(=O)oc2cc(OCc3cc(OC)c(OC)c(OC)c3)c(Cl)cc12	LYPLA1 counter 16.3 | LYPLA1 confirm 27.3
O=c1c2ccccc2ncn1CCCSc1ccccc1	none
COc1ccc(NC(=O)NNC(=O)c2cc3ccccc3cc2O)cc1	none
O=C(Nc1ccc(-c2csc(Nc3ccccc3)n2)cc1)c1cccc(C(F)(F)F)c1	none
Oc1c(N=Nc2ccc(F)cc2)ccc2ccccc12	none
CCOC(=O)c1c(C)[nH]c(C(=O)OCC(=O)Nc2sc(C(=O)N(C)C)c(C)c2C(=O)OCC)c1C	LYPLA1 counter 47.3 | LYPLA1 confirm 73.5
Cc1cc(C(=O)COc2cccc3cccnc23)c(C)n1C	LYPLA1 counter 21.4, LYPLA2 inh 29.1 | LYPLA1 confirm inactive | LYPLA2 confirm inactive
CC1Cc2cc(S(=O)(=O)N3CCC(C(=O)N4CCCCC4)CC3)ccc2N1C(=O)C1CC1 (configuration not stated)	none
O=C(Nc1ccc2oc(-c3cccnc3)nc2c1)c1ccc2c(c1)OCCO2	LYPLA1 counter 20.7, LYPLA2 inh 47.2 | LYPLA1 confirm 53.2 | LYPLA2 confirm 48.7
COCc1cc(CN(C)C(=O)c2oc3c(F)cccc3c2C)[nH]n1	none
O=c1ccc2ccc(Oc3ccc([N+](=O)[O-])cc3Cl)cc2o1	LYPLA1 counter 16.2, LYPLA2 inh 69.9 | LYPLA1 confirm 21.8 | LYPLA2 confirm 66.4
O=C(O)C1C2CCC(O2)C1C(=O)Nc1ccc(Br)cc1F (configuration not stated)	none
COCCn1c(=NC(=O)c2ccc(S(=O)(=O)N3CCOCC3)cc2)sc2cc(S(N)(=O)=O)ccc21	LYPLA1 counter 17.3 | LYPLA1 confirm 27.2
COc1ccc(S(=O)(=O)N(C)CC(=O)N2CCN(c3ccc(F)cc3)CC2)cc1OC	LYPLA1 counter 21.6, LYPLA2 inh 36.8 | LYPLA1 confirm 21.1 | LYPLA2 confirm 33.2
COc1cccc(CNC(=O)CCc2ccc(OC)c(OC)c2)c1	none
C(=N\n1cnnc1)/c1ccc(OCc2cccc3ccccc23)cc1	LYPLA1 counter 15.6, LYPLA2 inh 52.3 | LYPLA1 confirm 20.0 | LYPLA2 confirm 38.7

High-throughput results from PubChem.
